For the assay, the target named is C-X-C chemokine receptor type 6 (Homo sapiens) (UniProt O00574). Kind of assay: CXCR6 and CXCR5 receptor antagonist panel, profiling panel, selectivity assay for CXCR6 antagonist project, cell-based, CHO-K1 PathHunter beta-arrestin, luminescence, set 4 (AID 651919). The settings on record: run 4, at 79 µM (top of the series).
C-X-C chemokine receptor type 6 (Homo sapiens), sequence (O00574 whole entry, looked up): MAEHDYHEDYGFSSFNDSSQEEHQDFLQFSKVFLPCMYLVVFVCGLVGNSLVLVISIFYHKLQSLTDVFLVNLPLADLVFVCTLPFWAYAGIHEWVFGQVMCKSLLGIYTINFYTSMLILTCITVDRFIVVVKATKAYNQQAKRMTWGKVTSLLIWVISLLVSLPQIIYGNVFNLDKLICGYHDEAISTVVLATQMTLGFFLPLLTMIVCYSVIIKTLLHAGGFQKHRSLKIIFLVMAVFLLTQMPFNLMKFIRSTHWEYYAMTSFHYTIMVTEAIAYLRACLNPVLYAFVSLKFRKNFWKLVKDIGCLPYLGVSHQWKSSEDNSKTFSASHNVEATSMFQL

The inhibition is the share of the control response that was lost under treatment. For the compound `COc1cc(C(=O)NC2CC3CCCC(C2)N3CC(=O)Nc2ccccc2Cl)cc(OC)c1OC` (configuration not stated), the inhibition was determined as 99%.

Compound `COc1cc(C(=O)NC2CC3CCCC(C2)N3CC(=O)Nc2ccccc2)cc(OC)c1OC` (configuration not stated) came in with an inhibition of 92.9%.

Values taken from PubChem BioAssay AID651919 (Sanford-Burnham Center for Chemical Genomics, 2012).
